{"source": "PubChem BioAssay (EPA / NIEHS)", "key": {"[1]": {"assay": "BSK_BT_PBMCCytotoxicity: PBMC Cytotoxicity Assessment in the BioMAP Diversity Plus: BT Assay (AID 2284225);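 further: PBMC viability measured by Alamar Blue dye reduction fluorescence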", "settings": "primary human B cells with PBMC", "procedure,_shortened": "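75,000 cells/well; cpd 1 h → SEB + TSST-1 (20 ng/mL final each) → 90 h → Alamar Blue 6 h → fluor. 546/580 nm. DMSO = neg. control/baseline.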"}, "[2]": {"read-out": "Secreted IgG (sIgG), gene 3500", "assay": "BSK_BT_sIgG: BioMAP Diversity Plus: BT Assay for Secreted IgG (sIgG) Biomarker Activity (AID 2284226)", "settings": "primary human B cells with PBMC", "procedure,_shortened": "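B cells co-cultured with PBMC were dosed with chemical and secreted IgG quantified by ELISA at 24 h. Activity was fitted in the positive direction relative to DMSO as negative control and baseline.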"}, "[3]": {"assay": "BSK_BT_Bcell_Proliferation: Viability Assessment in the BioMAP Diversity Plus: BT Assay for B cell Proliferation (AID 2284227)", "settings": "primary human B cells with PBMC", "procedure,_shortened": "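Human B cell/PBMC co-culture; test chemical added; 72 h; TCA fix (10%), 0.1% SRB stain, A560 for total protein as a proliferation read-out; positive-direction fit vs DMSO baseline.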"}, "[4]": {"assay": "CCTE_Mundy_HCI_Cortical_Synap_Neur_Matur_NeuriteLength: CCTE's Synaptogenesis and Neurite Maturation Assay in rat cortical cells for Neurite Length, Mundy Lab (AID 2284214)", "experimental": "(§1) CCTE_Mundy_HCI_Cortical_Synap&Neurite_Matur is a multiplexed, cell-based-readout assay that uses rat primary cortical cells with measurements taken at 288.33 hours after chemical dosing in a microplate: 96-well plate.CCTE_Mundy_HCI_Cortical_Synap_Neur_Matur_NeuriteLength is one of eight components of the CCTE_Mundy_HCI_Cortical_Synap&Neurite_Matur assay. It measures synaptogenesis and neurite maturation related to neurite length using High Content Imaging of fluorescently labelled markers.[…] Using a type of morphology reporter, loss -of-signal activity can be used to understand developmental effects.\n(§2) Cells are plated onto 96 well plates and allowed 2 hr for attachment to the substrate. At days in vitro (DIV) 5, Cytosine Arabinoside (AraC) is added to arrest glial cell growth. Chemicals are dosed and a media change is performed at DIV 7 of differentiation and is continued through DIV 12 when the experiment is terminated. Cells are fixed with […] and Hoechst Dye. Cells are stained using Millipore Mouse anti-MAP2MAB3418 (1:800) and Millipore Rabbit anti-Synaptophysinsc-1750 (1:250) primary antibodies and Alexa Fluor-488 goat anti-mouse and AlexaFluor-546 goat anti-rabbit secondary antibodies to label neuronal cell nuclei, synapses and neurites. A Cellomics ArrayScan VTi HCS Reader is used for automated image acquisition and analysis of neurite outgrowth."}, "[5]": {"assay": "CCTE_Mundy_HCI_Cortical_Synap_Neur_Matur_NeuriteSpotCountPerNeuron: CCTE's Synaptogenesis and Neurite Maturation Assay in rat cortical cells for Neurite Spot Count per Neuron Count, Mundy Lab (AID 2284215)", "experimental": "as §1, with “plate.CCTE_Mundy_HCI_Cortical_Synap_Neur_Matur_NeuriteSpotCountPerNeuron” for “plate.CCTE_Mundy_HCI_Cortical_Synap_Neur_Matur_NeuriteLength”, “number of neurite-associated synapses (synaptophysin puncta) per neuron” for “neurite length”\nas §2"}, "[6]": {"assay": "CCTE_Mundy_HCI_Cortical_Synap_Neur_Matur_SynapseCount: CCTE's Synaptogenesis and Neurite Maturation Assay in rat cortical cells for Synapse Count, Mundy Lab (AID 2284218)", "procedure,_shortened": "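Rat primary cortical cells in 96-well plates received AraC at DIV 5 and were dosed with chemicals at DIV 7 with media change, through DIV 12 (288.33 h). Synapses per neuron counted by high-content imaging of MAP2/synaptophysin/Hoechst staining, versus DMSO baseline.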"}, "[7]": {"assay": "CCTE_Mundy_HCI_Cortical_Synap_Neur_Matur_NeuriteCount: CCTE's Synaptogenesis and Neurite Maturation Assay in rat cortical cells for Neurite Count, Mundy Lab (AID 2284222)", "procedure,_shortened": "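Rat cortical neurons, 96-well; AraC DIV 5; chemical + media change DIV 7; end DIV 12. Fix PFA/Hoechst, anti-MAP2 + anti-synaptophysin IF. HCI neurite count vs DMSO baseline.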"}, "[8]": {"assay": "CCTE_Mundy_HCI_Cortical_Synap_Neur_Matur_CellBodySpotCount: CCTE's Synaptogenesis and Neurite Maturation Assay in rat cortical cells for Cell Body Spot Count, Mundy Lab (AID 2284223)", "procedure,_shortened": "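Rat primary cortical cultures received AraC at DIV 5 to arrest glia, were dosed with chemical at DIV 7 with media change, and were fixed at DIV 12 (288.33 h). Synaptophysin puncta on MAP2-positive cell bodies per neuron were counted by high-content imaging versus DMSO.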"}, "[9]": {"assay": "TAMU_PeakParms_SingleDonor1434_Chronotropy: Texas A&M University (TAMU) 1.5-hr Human Induced Pluripotent Stem Cell (iPSC)-derived Cardiomyocytes Calcium (Ca+2) Flux Assay for Cardiotoxicity: Chronotropy (changes in peak frequency) (AID 2284217)", "settings": "actives raise or lower the signal", "procedure,_shortened": "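Beat rate, as mean Ca2+-flux peak frequency, was read from donor 1434 iPSC cardiomyocytes 90 min after exposure to 0.2–100 uM test chemical (0.5% DMSO). Wells that stopped beating were excluded; EC05 from bidirectional DMSO-referenced fitting.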"}, "[10]": {"assay": "CCTE_Mundy_HCI_hNP1_Pro_ResponderAvgInten: CCTE's Proliferation Assay in human neuroprogenitor cells, Mundy Lab (AID 2284224; active means hit-call score of the fitted dose curve at least 0.9, where 1 is the maximum)", "procedure,_shortened": "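Proliferation was scored as BrdU labelling intensity in human neural progenitors derived from WA09 embryonic cells, measured 26.25 hours after chemical dosing. Activity was fitted relative to DMSO.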"}}, "note": "Values joined by “and” are separate entries in the source; they are usually repeats but may differ in a detail not shown here. Equal values may be shown once. Records with an inconclusive call do not appear. A structure can be active in one record and inactive in another. Active and inactive are the calls of the source. How the source made its calls, unless noted: active means hit-call score of the fitted dose curve at least 0.9, where 1 is the maximum; inactive means score below 0.9.", "data": [{"smiles": "O=C1OC2(c3ccc(O)cc3Oc3cc(O)ccc32)c2ccccc21", "values": [{"measurement": "outcome", "setting": "[1]", "value": "inactive"}, {"measurement": "AC50", "setting": "[2]", "value": "35.5 µM (active)"}, {"measurement": "outcome", "setting": "[3]", "value": "inactive"}]}, {"smiles": "CCCCCCCCCC(=O)OCC", "values": [{"measurement": "outcome", "setting": "[1]", "value": "inactive"}, {"measurement": "outcome", "setting": "[2]", "value": "inactive"}, {"measurement": "outcome", "setting": "[3]", "value": "inactive"}]}, {"smiles": "C=C(C)C(=O)OCCC(F)(F)C(F)(F)C(F)(F)C(F)(F)C(F)(F)C(F)(F)C(F)(F)C(F)(F)F", "values": [{"measurement": "outcome", "setting": "[1]", "value": "inactive"}, {"measurement": "outcome", "setting": "[2]", "value": "inactive"}, {"measurement": "outcome", "setting": "[3]", "value": "inactive"}]}, {"smiles": "CCOC(=O)CCCCCCCCC(=O)OCC", "values": [{"measurement": "outcome", "setting": "[1]", "value": "inactive"}, {"measurement": "outcome", "setting": "[2]", "value": "inactive"}, {"measurement": "outcome", "setting": "[3]", "value": "inactive"}]}, {"smiles": "N[C@@H](CCC(=O)O)C(=O)O", "values": [{"measurement": "outcome", "setting": "[4]", "value": "inactive"}, {"measurement": "outcome", "setting": "[5]", "value": "inactive"}, {"measurement": "outcome", "setting": "[6]", "value": "inactive"}, {"measurement": "outcome", "setting": "[7]", "value": "inactive"}, {"measurement": "outcome", "setting": "[8]", "value": "inactive"}]}, {"smiles": "CNC(=C[N+](=O)[O-])NCCSCc1ccc(CN(C)C)o1", "values": [{"measurement": "outcome", "setting": "[9]", "value": "inactive"}]}, {"smiles": "C=CC(=O)OCC(CO)(COC(=O)C=C)COC(=O)C=C", "values": [{"measurement": "AC50", "setting": "[1]", "value": "1.7 µM (active)"}, {"measurement": "AC50", "setting": "[2]", "value": "0.709 µM (active)"}, {"measurement": "AC50", "setting": "[3]", "value": "1.19 µM (active)"}]}, {"smiles": "CCOC(=O)C=Cc1ccccc1", "values": [{"measurement": "outcome", "setting": "[1]", "value": "inactive"}, {"measurement": "outcome", "setting": "[2]", "value": "inactive"}, {"measurement": "outcome", "setting": "[3]", "value": "inactive"}]}, {"smiles": "O=S1(=O)CC(Cl)(Cl)C(Cl)(Cl)C1", "values": [{"measurement": "AC50", "setting": "[1]", "value": "0.874 µM (active)"}, {"measurement": "AC50", "setting": "[2]", "value": "0.329 µM (active)"}, {"measurement": "AC50", "setting": "[3]", "value": "0.537 µM (active)"}]}, {"smiles": "CC(C)Cc1ccc(C(C)C(=O)O)cc1", "note": "(stereo not given)", "values": [{"measurement": "outcome", "setting": "[4]", "value": "inactive"}, {"measurement": "outcome", "setting": "[5]", "value": "inactive"}, {"measurement": "outcome", "setting": "[6]", "value": "inactive"}, {"measurement": "outcome", "setting": "[7]", "value": "inactive"}, {"measurement": "outcome", "setting": "[8]", "value": "inactive"}, {"measurement": "outcome", "setting": "[10]", "value": "inactive"}, {"measurement": "outcome", "setting": "[1]", "value": "inactive"}, {"measurement": "outcome", "setting": "[2]", "value": "inactive"}, {"measurement": "outcome", "setting": "[3]", "value": "inactive"}]}, {"smiles": "C=C1CC/C=C(\\C)CC[C@@H]2[C@@H]1CC2(C)C", "values": [{"measurement": "outcome", "setting": "[1]", "value": "inactive"}, {"measurement": "outcome", "setting": "[2]", "value": "inactive"}, {"measurement": "outcome", "setting": "[3]", "value": "inactive"}]}, {"smiles": "CCCCC(CC)COC(=O)COc1ccc(Cl)cc1C", "note": "(stereo not given)", "values": [{"measurement": "AC50", "setting": "[4]", "value": "14.1 µM (active)"}, {"measurement": "AC50", "setting": "[5]", "value": "16.3 µM (active)"}, {"measurement": "AC50", "setting": "[6]", "value": "16.4 µM (active)"}, {"measurement": "AC50", "setting": "[7]", "value": "17.1 µM (active)"}, {"measurement": "AC50", "setting": "[8]", "value": "25 µM (active)"}]}, {"smiles": "CC=CC(=O)C1=C(C)C=CCC1(C)C", "values": [{"measurement": "outcome", "setting": "[1]", "value": "inactive"}, {"measurement": "outcome", "setting": "[2]", "value": "inactive"}, {"measurement": "outcome", "setting": "[3]", "value": "inactive"}]}, {"smiles": "c1ccc2c(c1)-c1ccc3ccc4cccc5cc-2c1c3c45", "values": [{"measurement": "outcome", "setting": "[1]", "value": "inactive"}, {"measurement": "outcome", "setting": "[2]", "value": "inactive"}, {"measurement": "AC50", "setting": "[3]", "value": "1.98 µM (active)"}]}, {"smiles": "CCCCCCCCCCCCS", "values": [{"measurement": "outcome", "setting": "[1]", "value": "inactive"}, {"measurement": "outcome", "setting": "[2]", "value": "inactive"}, {"measurement": "outcome", "setting": "[3]", "value": "inactive"}]}, {"smiles": "O=S(=O)(O)C(F)(F)C(F)(F)OC(F)(F)C(F)(F)F", "values": [{"measurement": "outcome", "setting": "[1]", "value": "inactive"}, {"measurement": "outcome", "setting": "[2]", "value": "inactive"}, {"measurement": "outcome", "setting": "[3]", "value": "inactive"}]}, {"smiles": "O=C(O)C(F)(F)C(F)(F)C(F)(F)C(F)(F)C(F)(F)C(F)(F)C(F)(F)C(F)F", "values": [{"measurement": "AC50", "setting": "[1]", "value": "19.8 µM (active)"}, {"measurement": "outcome", "setting": "[1]", "value": "inactive"}, {"measurement": "outcome", "setting": "[2]", "value": "inactive"}, {"measurement": "AC50", "setting": "[3]", "value": "21 µM (active) and 22.2 µM (active)"}]}]}
